Laboratory results reported in PubChem BioAssay AID1159580 (chemical genetic matrix, 2015).
Values joined by “and” are separate entries in the source; they are usually repeats but may differ in a detail not shown here. Equal entries are not always repeated. Out of some 5,500 compounds screened, about 2,000 (36%) were called active. Inconclusive results (about 18%) are left out. No stated cut-off is given here; in the data, active means normalized growth mostly below about 0.91 (no sharp cut-off); inconclusive means no clear call, values can overlap the other calls; inactive means mostly above about 0.92. This is one part of the list.

Experiment: chemical genetic growth profiling, strain panel (AID 1159580);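 further: tested at 20 µM; growth read once vehicle control cultures reached saturation at 30 °C; 1 = growth at the plate median or of vehicle wells; lower values mean less growth of the strain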
Conditions: S. cerevisiae deletion strains, growth OD

Measured: normalized growth

NC(=O)NC(=O)Cc1ccccc1
inactive: locus YAL013W, strain DEP1, hits give low values 1.03 | locus YAL021C, strain ccr4, hits give low values 0.999 | locus YAL026C, strain drs2, hits give low values 0.976 | locus YAL030W, strain snc1, hits give low values 0.995 | locus YBL061C, strain skt5, hits give low values 0.975 | locus YBR009C, strain hhf1, hits give low values 1.04 | locus YBR021W, strain FUR4, hits give low values 1.02 | locus YBR023C, strain chs3, hits give low values 0.974 | locus YBR171W, strain sec66, hits give low values 0.992 | locus YBR229C, strain ROT2, hits give low values 0.995 | locus YBR231C, strain swc5, hits give low values 1.01 | locus YBR279W, strain paf1, hits give low values 0.979 | locus YCL011C, strain gbp2, hits give low values 0.961 | locus YCL016C, strain dcc1, hits give low values 0.96 | locus YCL029C, strain bik1, hits give low values 0.997 | locus YCL069W, strain vba3, hits give low values 1.01 | locus YCR088W, strain abp1, hits give low values 0.993 | locus YDL005C, strain med2, hits give low values 0.98 | locus YDL035C, strain GPR1, hits give low values 1.02 | locus YDL040C, strain nat1, hits give low values 0.991 | locus YDL074C, strain BRE1, hits give low values 1.16 | locus YDL101C, strain DUN1, hits give low values 1 | locus YDL134C, strain PPH21, hits give low values 1 | locus YDL185W, strain tfp1, hits give low values 0.992 | locus YDL192W, strain arf1, hits give low values 0.991 | locus YDR001C, strain nth1, hits give low values 0.98 | locus YDR069C, strain doa4, hits give low values 0.99 | locus YDR101C, strain arx1, hits give low values 0.994 | locus YDR137W, strain rgp1, hits give low values 0.979 | locus YDR150W, strain NUM1, hits give low values 1.01 | locus YDR159W, strain sac3, hits give low values 0.997 | locus YDR162C, strain NBP2, hits give low values 1.04 | locus YDR195W, strain ref2 0.994 | locus YDR297W, strain sur2, hits give low values 0.996 | locus YDR318W, strain mcm21, hits give low values 0.993 | locus YDR334W, strain swr1, hits give low values 0.978 | locus YDR335W, strain msn5, hits give low values 0.964 | locus YDR388W, hits give low values 0.995 | locus YDR392W, strain spt3, hits give low values 0.916 | locus YDR502C, strain sam2, hits give low values 1.01 | locus YEL003W, strain gim4, hits give low values 0.998 | locus YEL037C, strain rad23, hits give low values 0.983 | locus YEL061C, strain CIN8 (second series), hits give low values 0.976 | locus YEL061C, strain CIN8, hits give low values 1.03 | locus YER015W, strain faa2, hits give low values 0.99 | locus YER016W, strain bim1, hits give low values 0.96 | locus YER110C, hits give low values 0.998 | locus YER111C, strain swi4, hits give low values 0.981 | locus YER155C, strain BEM2 (second series), hits give low values 1.04 | locus YER155C, strain BEM2, hits give low values 1 | locus YER167W, strain BCK2, hits give low values 1 | locus YFR010W, strain ubp6, hits give low values 1.01 | locus YGL078C, strain dbp3, hits give low values 1 | locus YGL086W, strain mad1, hits give low values 0.995 | locus YGL167C, strain pmr1, hits give low values 1 | locus YGL173C, strain kem1, hits give low values 1.04 | locus YGL227W, strain vid30, hits give low values 1 | locus YGL240W, strain doc1, hits give low values 1.04 | locus YGL248W, strain PDE1, hits give low values 1 | locus YGL253W, strain hxk2, hits give low values 0.955 | locus YGR078C, strain PAC10, hits give low values 1.01 | locus YGR135W, strain pre9, hits give low values 0.993 | locus YGR229C, strain SMI1, hits give low values 1.13 | locus YGR252W, strain gcn5, hits give low values 1.14 | locus YHR013C, strain ard1, hits give low values 0.964 | locus YHR027C, strain rpn1, hits give low values 0.999 | locus YHR030C, strain SLT2, hits give low values 1 and 0.964 | locus YHR079C, strain IRE1 (second series), hits give low values 1 | locus YHR079C, strain IRE1, hits give low values 0.978 | locus YHR094C, strain hxt1, hits give low values 1 | locus YHR129C, strain ARP1, hits give low values 1 | locus YHR142W, strain chs7, hits give low values 0.931 | locus YHR200W, strain rpn10, hits give low values 0.991 | locus YIL066C, strain RNR3, hits give low values 1.01 | locus YIL073C, strain SPO22, hits give low values 0.979 | locus YIL125W, strain kgd1, hits give low values 1 | locus YIR030C, strain dcg1, hits give low values 0.995 | locus YJL092W, strain hpr5, hits give low values 0.977 | locus YJL095W, strain BCK1 (second series), hits give low values 0.967 | locus YJL095W, strain BCK1, hits give low values 1.04 and 0.989 | locus YJL115W, strain asf1, hits give low values 0.957 | locus YJL129C, strain trk1, hits give low values 0.955 | locus YJL134W, strain LCB3, hits give low values 1.01 | locus YJL154C, strain vps35, hits give low values 0.984 | locus YJL164C, strain tpk1, hits give low values 0.998 | locus YJL166W, strain qcr8, hits give low values 1 | locus YJL168C, strain set2, hits give low values 0.997 | locus YJL187C, strain SWE1 (second series), hits give low values 0.995 | locus YJL187C, strain SWE1, hits give low values 0.994 | locus YJR043C, strain POL32, hits give low values 1.03 | locus YJR066W, strain TOR1, hits give low values 0.931
